# Assay results reported in PubChem BioAssay (NCI).
# Compounds without any hit were thinned out: in the full panel of roughly 83,000, 20% have a hit.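 Single-dose data. Exposure time 48 hours. Values below 10 considered active.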 Values without a mark were called inactive. The source made the active and inactive calls.
# Tested on: MOLT-4 leukemia
# Assay: NCI-60 one-dose screen, 48 h (100 = growth as untreated, 0 = no growth, -100 = all killed)
# Conditions: 10 µM unless noted
row,Compound,growth
1,Cc1cccc(NC(=O)[C@]23CCC(C)(C)CC2C2=CCC4[C@@]5(C)C[C@@H](O)[C@H](O)[C@@](C)(CO)C5CC[C@@]4(C)[C@]2(C)CC3)c1 (stereo partly drawn),5.2% (active)
2,CCCCSc1nc(NCCc2c[nH]c3ccccc23)c(C#N)c(-c2ccc(F)cc2)n1,36.5%
3,COc1ccc(-c2ccnc(SCc3cc4cc(Cl)ccc4[nH]c3=O)n2)cc1,93.6%
4,O=c1[nH]c2ccccc2cc1CSc1nccc(-c2ccc3ccccc3c2)n1,21.9%
5,CCCCCCCCc1ccc(S(=O)(=O)Nc2ccc(CC)cc2C(=O)O)cc1,91.1%
6,COc1cc(OC)c2c3nc4cc(C)c(C)cc4nc3n(CCN(C)C)c2c1,10.4%
7,N#Cc1c(-c2cccc(O)c2O)cc(-c2ccc3ccccc3c2)[nH]c1=O,29.9%
8,O=c1[nH]n(C(=S)N/N=C/c2ccccc2Cl)c(=O)c2ccccc12,-1.75% (active)
9,Cc1cc2nc3c4ccccc4n(CC4=NCCN4)c3nc2cc1C,-19.4% (active)
10,CCCCCCCCc1ccc(C(=O)Nc2cccc(P(=O)(O)O)c2)cc1,98.6%
11,Cc1cc2nc3c([nH]c2cc1C)c1ccc(=O)cc1n3CCN(C)C,5.98% (active)
12,O=C(c1ccc(Cl)cc1)c1ccc(OCCCN2CCN(c3ccncc3)CC2)cc1,15.7%
13,CCCCSc1nc(NCCc2c[nH]c3ccccc23)c(C#N)c(-c2ccccc2)n1,13.8%
14,CC(=O)OC[C@@]1(C)C2CC[C@]3(C)C(CC=C4C5CC(C)(C)CC[C@]5(C(=O)Nc5cccc(C)c5)CC[C@]43C)[C@@]2(C)C[C@@H](OC(C)=O)[C@@H]1OC(C)=O (stereo partly drawn),30.7%
15,COc1ccc(C(SCCNCc2cc(N(C)C)ccn2)(c2ccccc2)c2ccccc2)cc1,9.51% (active)
16,O=c1onc(-c2cc3ccccc3nc2Cl)n1-c1cccc2ccccc12,24.5%
17,O=C(Cn1c2c(sc1=O)[C@H]1[C@@H](O)[C@@H](O)[C@H](O)[C@@H]1CS2)N1CCOCC1,118%
18,CC(=O)Nc1cccc(Nc2nc(N[C@H]3CCCc4ccccc43)c3ccccc3n2)c1,100%
19,N/C(=N\c1nc2ccccc2s1)NC(=O)NCCCCCCO,4.34% (active)
20,COc1ccc2c(c1)C(=N/N=C(\C)c1ccc(OC)c(S(N)(=O)=O)c1)C(=O)N2,94.5%
21,CCCSc1nc(NCCc2c[nH]c3ccccc23)c(C#N)c(-c2ccc(F)cc2)n1,42.5%
22,O=c1[nH]c2ccccc2cc1CSc1cccc(Nc2nccc(-c3ccc4ccccc4c3)n2)c1,65.9%
23,CCN(CC)c1ccnc(CNCCSC(c2ccccc2)(c2ccccc2)c2ccc(C)cc2)c1,-30.9% (active)
24,CN(C)CCn1c2ccccc2c2nc3cc(C(F)(F)F)ccc3nc21,23.8%
25,CC1(C)CC[C@]2(C(=O)Nc3ccc(Br)cc3)CC[C@]3(C)C(=CCC4[C@@]5(C)C[C@@H](O)[C@H](O)[C@@](C)(CO)C5CC[C@]43C)C2C1 (stereo partly drawn),-10.5% (active)
26,CCC(C)(C)c1ccc(OCCCCCCN2CCN(c3ccncc3)CC2)cc1,-23.5% (active)
27,Cc1ccc(C(=O)CSc2nc3ccc(F)cc3c(=O)n2-c2ccc(Cl)cc2)cc1,82.4%
28,Cc1sc(C(NC(=O)OCCn2c([N+](=O)[O-])cnc2C)C(F)(F)Cl)nc1-c1ccc(OC(F)(F)F)cc1 (stereo not drawn),2.22% (active)
29,COc1ccc(NC(=O)Cn2c3c(sc2=O)[C@H]2[C@@H](O)[C@@H](O)[C@H](O)[C@@H]2CS3)cc1,108%

# Tested on: SR leukemia
# Assay: as above
# Conditions: 10 µM unless noted
row,Compound,growth
1,Cc1cccc(NC(=O)[C@]23CCC(C)(C)CC2C2=CCC4[C@@]5(C)C[C@@H](O)[C@H](O)[C@@](C)(CO)C5CC[C@@]4(C)[C@]2(C)CC3)c1 (stereo partly drawn),-26% (active)
2,CCCCSc1nc(NCCc2c[nH]c3ccccc23)c(C#N)c(-c2ccc(F)cc2)n1,5.24% (active)
3,COc1ccc(-c2ccnc(SCc3cc4cc(Cl)ccc4[nH]c3=O)n2)cc1,92.5%
4,O=c1[nH]c2ccccc2cc1CSc1nccc(-c2ccc3ccccc3c2)n1,20.6%
5,CCCCCCCCc1ccc(S(=O)(=O)Nc2ccc(CC)cc2C(=O)O)cc1,96.7%
6,COc1cc(OC)c2c3nc4cc(C)c(C)cc4nc3n(CCN(C)C)c2c1,0.994% (active)
7,N#Cc1c(-c2cccc(O)c2O)cc(-c2ccc3ccccc3c2)[nH]c1=O,12.1%
8,O=c1[nH]n(C(=S)N/N=C/c2ccccc2Cl)c(=O)c2ccccc12,-13.8% (active)
9,Cc1cc2nc3c4ccccc4n(CC4=NCCN4)c3nc2cc1C,0.0191% (active)
10,CCCCCCCCc1ccc(C(=O)Nc2cccc(P(=O)(O)O)c2)cc1,87.7%
11,Cc1cc2nc3c([nH]c2cc1C)c1ccc(=O)cc1n3CCN(C)C,3.01% (active)
12,O=C(c1ccc(Cl)cc1)c1ccc(OCCCN2CCN(c3ccncc3)CC2)cc1,-32% (active)
13,CCCCSc1nc(NCCc2c[nH]c3ccccc23)c(C#N)c(-c2ccccc2)n1,2.16% (active)
14,CC(=O)OC[C@@]1(C)C2CC[C@]3(C)C(CC=C4C5CC(C)(C)CC[C@]5(C(=O)Nc5cccc(C)c5)CC[C@]43C)[C@@]2(C)C[C@@H](OC(C)=O)[C@@H]1OC(C)=O (stereo partly drawn),30%
15,COc1ccc(C(SCCNCc2cc(N(C)C)ccn2)(c2ccccc2)c2ccccc2)cc1,-43.2% (active)
16,O=c1onc(-c2cc3ccccc3nc2Cl)n1-c1cccc2ccccc12,16.8%
17,O=C(Cn1c2c(sc1=O)[C@H]1[C@@H](O)[C@@H](O)[C@H](O)[C@@H]1CS2)N1CCOCC1,99.6%
18,CC(=O)Nc1cccc(Nc2nc(N[C@H]3CCCc4ccccc43)c3ccccc3n2)c1,81.3%
19,N/C(=N\c1nc2ccccc2s1)NC(=O)NCCCCCCO,32.4%
20,COc1ccc2c(c1)C(=N/N=C(\C)c1ccc(OC)c(S(N)(=O)=O)c1)C(=O)N2,83.2%
21,CCCSc1nc(NCCc2c[nH]c3ccccc23)c(C#N)c(-c2ccc(F)cc2)n1,6.1% (active)
22,O=c1[nH]c2ccccc2cc1CSc1cccc(Nc2nccc(-c3ccc4ccccc4c3)n2)c1,89.5%
23,CCN(CC)c1ccnc(CNCCSC(c2ccccc2)(c2ccccc2)c2ccc(C)cc2)c1,-60.8% (active)
24,CN(C)CCn1c2ccccc2c2nc3cc(C(F)(F)F)ccc3nc21,11.1%
25,CC1(C)CC[C@]2(C(=O)Nc3ccc(Br)cc3)CC[C@]3(C)C(=CCC4[C@@]5(C)C[C@@H](O)[C@H](O)[C@@](C)(CO)C5CC[C@]43C)C2C1 (stereo partly drawn),-9.66% (active)
26,CCC(C)(C)c1ccc(OCCCCCCN2CCN(c3ccncc3)CC2)cc1,-27.5% (active)
27,Cc1ccc(C(=O)CSc2nc3ccc(F)cc3c(=O)n2-c2ccc(Cl)cc2)cc1,93.9%
28,Cc1sc(C(NC(=O)OCCn2c([N+](=O)[O-])cnc2C)C(F)(F)Cl)nc1-c1ccc(OC(F)(F)F)cc1 (stereo not drawn),5.16% (active)
29,COc1ccc(NC(=O)Cn2c3c(sc2=O)[C@H]2[C@@H](O)[C@@H](O)[C@H](O)[C@@H]2CS3)cc1,99.1%
